About 8,800 targets were measured; listed, in parts, are those with a hit and a random draw of the rest. About 0.5% of all pairs of compound and target were hits. A number with no mark means an inactive call.
Experiments:
Assay in all cases: log2 fold change, soluble protein after heating vs DMSO (PISA); higher = thermal stabilisation; K562 lysate, 10 uM; active = over 0.2 and 3.5 SD of the protein, either way, in both replicates (recomputed)
[1] = compound: CCCS(=O)(=O)Nc1ccc(F)c(C(=O)c2c[nH]c3ncc(-c4ccc(Cl)cc4)cc23)c1F [vemurafenib]
Procedure, shortened: (§1)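 To prepare the extract, K562 pellets were dounce-homogenised in PBS pH 7.4 with 1 mM MgCl2, giving crude material at 1 mg/mL protein. This was treated with 10 μM compound for 30 min, then heated in aliquots for 3 min over 48°C-58°C before pooling and addition of NP-40 to 0.5% at 4°C. Centrifugation at 21,000xg for 90 min left soluble protein in the supernatant, which TMTpro 16plex LC-MS/MS quantified with equalised channel sums. Results are log-two fold changes in thermal stability compared with solvent controls, from duplicates.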

[2] = compound: CCCS(=O)(=O)Nc1ccc(F)c(C(=O)c2c[nH]c3ncc(Cl)cc23)c1F
Procedure, shortened: as §1

[3] = compound: CCN(CCCOc1ccc2c(Nc3cc(CC(=O)Nc4cccc(F)c4)[nH]n3)ncnc2c1)CCOP(=O)(O)O [barasertib]
Procedure, shortened: as §1

[4] = compound: CC[C@@H]1C(=O)N(C)c2cnc(Nc3ccc(C(=O)NC4CCN(C)CC4)cc3OC)nc2N1C1CCCC1
Procedure, shortened: as §1

[5] = compound: CC[C@@H]1C(=O)N(C)c2cnc(Nc3ccc(C(=O)N[C@H]4CC[C@H](N5CCN(CC6CC6)CC5)CC4)cc3OC)nc2N1C(C)C [volasertib]
Procedure, shortened: as §1

[6] = compound: CCn1c(C(=O)N(C2CC2)C2CC2)cc2c3c(ncn3C)c(Nc3cc(C)n(C)n3)nc21
Procedure, shortened: as §1

[7] = compound: CCn1cc(-c2ccnc3[nH]c(-c4cccc(CN(C)C)c4)cc23)c(-c2ccc(NC(=O)N(C)C)cc2)n1
Procedure, shortened: as §1

[8] = compound: CN1CCC(CNc2ccc3ncc(-c4cccc(OC(F)(F)F)c4)n3n2)CC1
Procedure, shortened: as §1

[9] = compound: CN1CCN(CCOc2cc(OC3CCOCC3)c3c(Nc4c(Cl)ccc5c4OCO5)ncnc3c2)CC1 [saracatinib]
Procedure, shortened: as §1

[10] = compound: CN1CCN(c2nc(C3=C(c4c[nH]c5ccccc45)C(=O)NC3=O)c3ccccc3n2)CC1 [sotrastaurin]
Procedure, shortened: as §1

[11] = compound: CN1CC[C@H](c2c(O)cc(O)c3c(=O)cc(-c4ccccc4Cl)oc23)[C@H](O)C1 [alvocidib]
Procedure, shortened: as §1

[12] = compound: CN1CCc2c(c3ccccc3n2Cc2ccc(C(=O)NO)cc2)C1 [Tubastatin A]
Procedure, shortened: as §1

[13] = compound: CNC(=O)C1=CC=CC=C1NC2=NC(=NC=C2Cl)NC3=C(C=C(C=C3)N4CCOCC4)OC
Procedure, shortened: as §1

[14] = compound: CNC(=O)c1ccc(Nc2ncc(C(F)(F)F)c(NCc3nccnc3N(C)S(C)(=O)=O)n2)cc1 [defactinib]
Procedure, shortened: as §1

[15] = compound: CNc1nc(-c2ccc3c(N)n[nH]c3c2)cc(N2C[C@@H](C(=O)NC3CCCCC3)CC[C@H]2C)n1
Procedure, shortened: as §1

[16] = compound: COC(=O)N[C@@H](C)CNc1nccc(-c2cn(C(C)C)nc2-c2cc(Cl)cc(NS(C)(=O)=O)c2F)n1 [encorafenib]
Procedure, shortened: as §1

[17] = compound: COC(=O)[C@H](CCSC)NC(=O)C1=C(C=C(C=C1)NC[C@H](CS)N)C2=CC=CC=C2
Procedure, shortened: as §1

[18] = compound: COc1cc(Nc2ncc3c(n2)-c2ccc(Cl)cc2C(c2c(F)cccc2OC)=NC3)ccc1C(=O)O [alisertib]
Procedure, shortened: as §1

[19] = compound: COc1cc2nc(-c3cc(F)ccc3O)nc(N[C@@H]3CNC[C@H]3C(C)(C)O)c2cc1OC
Procedure, shortened: as §1

[20] = compound: COc1cc2ncnc(Nc3ccc(F)c(Cl)c3)c2cc1OCCCN1CCOCC1 [gefitinib]
Procedure, shortened: as §1

UniProt Q9Y3T6, sequence (Q9Y3T6 whole entry, looked up, one chain of several): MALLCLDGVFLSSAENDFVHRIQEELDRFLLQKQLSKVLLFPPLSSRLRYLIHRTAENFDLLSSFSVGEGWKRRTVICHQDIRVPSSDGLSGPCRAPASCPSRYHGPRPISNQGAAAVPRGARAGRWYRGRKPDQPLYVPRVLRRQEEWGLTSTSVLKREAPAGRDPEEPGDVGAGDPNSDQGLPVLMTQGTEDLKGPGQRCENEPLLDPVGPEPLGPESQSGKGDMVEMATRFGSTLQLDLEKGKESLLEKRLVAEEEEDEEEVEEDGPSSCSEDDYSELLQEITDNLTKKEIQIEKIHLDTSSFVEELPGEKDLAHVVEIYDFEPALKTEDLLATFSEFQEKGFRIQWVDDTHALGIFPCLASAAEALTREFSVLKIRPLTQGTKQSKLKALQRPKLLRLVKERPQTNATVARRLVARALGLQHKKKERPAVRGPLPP
UniProt P78509, sequence (P78509 whole entry, looked up): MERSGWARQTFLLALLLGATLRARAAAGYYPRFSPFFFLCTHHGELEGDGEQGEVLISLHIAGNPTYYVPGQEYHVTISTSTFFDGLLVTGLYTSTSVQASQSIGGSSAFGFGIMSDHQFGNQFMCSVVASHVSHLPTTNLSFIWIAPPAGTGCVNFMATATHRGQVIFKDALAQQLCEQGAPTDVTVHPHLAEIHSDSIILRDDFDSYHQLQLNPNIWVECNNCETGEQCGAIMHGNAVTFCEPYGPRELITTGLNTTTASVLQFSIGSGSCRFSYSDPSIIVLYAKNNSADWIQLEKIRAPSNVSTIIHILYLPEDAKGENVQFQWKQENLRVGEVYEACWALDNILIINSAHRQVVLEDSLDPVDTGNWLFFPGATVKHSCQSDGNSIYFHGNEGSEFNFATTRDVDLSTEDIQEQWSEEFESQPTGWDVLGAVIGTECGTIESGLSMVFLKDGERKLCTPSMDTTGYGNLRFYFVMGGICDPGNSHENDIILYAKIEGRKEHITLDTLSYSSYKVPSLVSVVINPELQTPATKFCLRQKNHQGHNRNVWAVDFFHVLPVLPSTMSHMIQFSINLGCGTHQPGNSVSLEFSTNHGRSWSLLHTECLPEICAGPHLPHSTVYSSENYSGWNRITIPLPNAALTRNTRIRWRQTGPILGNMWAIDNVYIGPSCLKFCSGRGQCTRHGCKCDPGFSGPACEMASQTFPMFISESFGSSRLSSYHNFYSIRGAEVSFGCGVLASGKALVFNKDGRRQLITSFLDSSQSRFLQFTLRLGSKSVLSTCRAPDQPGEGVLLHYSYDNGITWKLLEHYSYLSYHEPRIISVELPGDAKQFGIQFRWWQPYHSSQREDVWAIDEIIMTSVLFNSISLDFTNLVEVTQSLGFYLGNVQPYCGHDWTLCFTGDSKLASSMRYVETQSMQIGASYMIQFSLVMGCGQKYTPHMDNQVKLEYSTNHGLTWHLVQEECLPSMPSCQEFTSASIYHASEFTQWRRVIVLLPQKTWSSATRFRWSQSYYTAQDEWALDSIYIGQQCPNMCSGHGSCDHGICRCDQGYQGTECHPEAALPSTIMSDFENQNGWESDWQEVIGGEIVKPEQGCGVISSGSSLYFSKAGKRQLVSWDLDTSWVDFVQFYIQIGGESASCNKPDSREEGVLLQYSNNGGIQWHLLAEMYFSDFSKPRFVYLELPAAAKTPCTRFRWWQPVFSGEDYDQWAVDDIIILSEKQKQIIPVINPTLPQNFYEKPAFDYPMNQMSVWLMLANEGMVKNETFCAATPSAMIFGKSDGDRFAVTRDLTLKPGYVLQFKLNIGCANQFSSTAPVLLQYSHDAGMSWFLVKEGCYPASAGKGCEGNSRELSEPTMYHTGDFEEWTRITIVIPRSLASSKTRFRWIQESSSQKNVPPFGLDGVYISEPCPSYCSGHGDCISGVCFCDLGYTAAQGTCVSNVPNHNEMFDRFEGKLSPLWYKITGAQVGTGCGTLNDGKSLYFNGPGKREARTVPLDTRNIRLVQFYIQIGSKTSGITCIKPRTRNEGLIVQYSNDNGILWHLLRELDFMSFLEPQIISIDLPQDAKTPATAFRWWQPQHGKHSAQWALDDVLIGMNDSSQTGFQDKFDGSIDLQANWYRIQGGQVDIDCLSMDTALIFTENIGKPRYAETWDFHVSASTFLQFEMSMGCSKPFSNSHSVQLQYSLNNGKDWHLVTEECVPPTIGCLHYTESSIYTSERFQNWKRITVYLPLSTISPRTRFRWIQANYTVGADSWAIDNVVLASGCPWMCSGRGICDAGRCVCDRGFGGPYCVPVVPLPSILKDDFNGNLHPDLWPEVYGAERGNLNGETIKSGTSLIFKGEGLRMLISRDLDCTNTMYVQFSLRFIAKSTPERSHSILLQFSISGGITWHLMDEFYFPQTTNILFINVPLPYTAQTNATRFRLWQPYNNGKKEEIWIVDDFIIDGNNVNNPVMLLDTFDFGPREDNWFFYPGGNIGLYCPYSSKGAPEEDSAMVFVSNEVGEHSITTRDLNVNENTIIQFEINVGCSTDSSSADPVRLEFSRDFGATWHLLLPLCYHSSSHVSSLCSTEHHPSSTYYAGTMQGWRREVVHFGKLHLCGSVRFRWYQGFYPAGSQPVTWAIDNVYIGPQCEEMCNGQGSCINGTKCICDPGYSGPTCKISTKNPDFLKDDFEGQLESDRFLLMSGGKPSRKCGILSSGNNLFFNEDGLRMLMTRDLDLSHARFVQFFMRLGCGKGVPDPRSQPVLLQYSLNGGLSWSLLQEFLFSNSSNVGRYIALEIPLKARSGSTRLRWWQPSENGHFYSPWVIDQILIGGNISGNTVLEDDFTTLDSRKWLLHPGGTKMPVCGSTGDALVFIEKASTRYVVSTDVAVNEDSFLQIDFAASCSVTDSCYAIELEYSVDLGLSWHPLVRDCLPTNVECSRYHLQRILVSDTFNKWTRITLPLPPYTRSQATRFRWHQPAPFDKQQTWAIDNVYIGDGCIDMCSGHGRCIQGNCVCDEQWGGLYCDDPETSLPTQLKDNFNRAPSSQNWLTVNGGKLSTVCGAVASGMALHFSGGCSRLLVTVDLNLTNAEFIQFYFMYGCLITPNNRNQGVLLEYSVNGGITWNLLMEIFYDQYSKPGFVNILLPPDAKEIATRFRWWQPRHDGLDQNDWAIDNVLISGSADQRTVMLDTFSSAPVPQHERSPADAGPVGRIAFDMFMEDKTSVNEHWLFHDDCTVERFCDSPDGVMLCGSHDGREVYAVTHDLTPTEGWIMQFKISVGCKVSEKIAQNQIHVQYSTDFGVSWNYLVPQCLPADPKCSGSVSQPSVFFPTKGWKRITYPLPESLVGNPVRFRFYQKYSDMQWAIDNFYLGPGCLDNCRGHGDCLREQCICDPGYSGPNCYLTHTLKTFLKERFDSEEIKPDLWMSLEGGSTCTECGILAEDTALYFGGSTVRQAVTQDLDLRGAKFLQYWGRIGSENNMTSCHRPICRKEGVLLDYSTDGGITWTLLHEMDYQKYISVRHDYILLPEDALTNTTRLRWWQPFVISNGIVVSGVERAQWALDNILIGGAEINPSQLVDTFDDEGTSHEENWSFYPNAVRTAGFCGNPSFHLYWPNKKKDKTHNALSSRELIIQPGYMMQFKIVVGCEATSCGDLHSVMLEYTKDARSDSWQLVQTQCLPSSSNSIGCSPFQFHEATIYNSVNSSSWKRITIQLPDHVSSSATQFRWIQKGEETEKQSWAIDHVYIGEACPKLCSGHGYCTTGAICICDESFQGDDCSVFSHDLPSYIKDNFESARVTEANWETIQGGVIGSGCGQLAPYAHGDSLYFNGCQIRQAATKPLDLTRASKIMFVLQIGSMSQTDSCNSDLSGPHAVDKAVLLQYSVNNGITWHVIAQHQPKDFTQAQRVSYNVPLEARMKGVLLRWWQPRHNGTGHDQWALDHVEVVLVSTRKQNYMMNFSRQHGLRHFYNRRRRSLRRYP
UniProt P18754, sequence (P18754 whole entry, looked up): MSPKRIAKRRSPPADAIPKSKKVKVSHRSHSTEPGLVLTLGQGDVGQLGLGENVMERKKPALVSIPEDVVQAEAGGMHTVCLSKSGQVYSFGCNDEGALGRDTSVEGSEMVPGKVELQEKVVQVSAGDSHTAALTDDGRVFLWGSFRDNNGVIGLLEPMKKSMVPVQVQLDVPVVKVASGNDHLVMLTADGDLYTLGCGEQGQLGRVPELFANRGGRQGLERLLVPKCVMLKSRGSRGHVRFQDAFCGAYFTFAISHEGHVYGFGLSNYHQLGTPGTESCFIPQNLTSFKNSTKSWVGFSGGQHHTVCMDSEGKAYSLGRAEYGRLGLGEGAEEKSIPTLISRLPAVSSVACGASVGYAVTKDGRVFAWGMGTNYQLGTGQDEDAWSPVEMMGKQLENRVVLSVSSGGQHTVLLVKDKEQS
UniProt Q8IYW5, sequence (Q8IYW5 whole entry, looked up): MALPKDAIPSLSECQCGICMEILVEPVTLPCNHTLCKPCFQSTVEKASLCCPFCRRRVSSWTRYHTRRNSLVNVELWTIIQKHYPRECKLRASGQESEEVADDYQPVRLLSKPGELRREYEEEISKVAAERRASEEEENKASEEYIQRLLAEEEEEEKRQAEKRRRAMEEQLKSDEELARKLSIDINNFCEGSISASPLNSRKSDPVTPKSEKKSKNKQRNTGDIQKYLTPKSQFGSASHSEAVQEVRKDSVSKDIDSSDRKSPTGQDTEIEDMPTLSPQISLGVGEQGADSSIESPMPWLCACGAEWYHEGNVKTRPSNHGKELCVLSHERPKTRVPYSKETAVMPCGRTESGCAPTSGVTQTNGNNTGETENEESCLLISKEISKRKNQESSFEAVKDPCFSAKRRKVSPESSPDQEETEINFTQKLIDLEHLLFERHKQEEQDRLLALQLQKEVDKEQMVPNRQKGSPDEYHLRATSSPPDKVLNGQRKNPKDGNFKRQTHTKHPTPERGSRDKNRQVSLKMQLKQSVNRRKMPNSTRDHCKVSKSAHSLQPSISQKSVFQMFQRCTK
UniProt P11233, sequence (P11233 whole entry, looked up): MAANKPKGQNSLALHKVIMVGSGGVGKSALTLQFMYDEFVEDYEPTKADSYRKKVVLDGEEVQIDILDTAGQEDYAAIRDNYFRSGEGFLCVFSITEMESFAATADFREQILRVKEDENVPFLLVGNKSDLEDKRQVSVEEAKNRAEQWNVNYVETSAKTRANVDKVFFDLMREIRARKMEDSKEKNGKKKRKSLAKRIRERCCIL

| Target | log2 fold change [1] | log2 fold change [2] | log2 fold change [3] | log2 fold change [4] | log2 fold change [5] | log2 fold change [6] | log2 fold change [7] | log2 fold change [8] | log2 fold change [9] | log2 fold change [10] | log2 fold change [11] | log2 fold change [12] | log2 fold change [13] | log2 fold change [14] | log2 fold change [15] | log2 fold change [16] | log2 fold change [17] | log2 fold change [18] | log2 fold change [19] | log2 fold change [20] |
| --- | --- | --- | --- | --- | --- | --- | --- | --- | --- | --- | --- | --- | --- | --- | --- | --- | --- | --- | --- | --- |
| RBBP8 isoform 2 (UniProt Q99708) | 0.002 | 0.182 | -0.013 | 0.079 | -0.019 | -0.065 | 0.065 | -0.021 | 0.018 | -0.017 | 0.013 | 0.07 | 0.061 | -0.023 | 0.108 | -0.039 | -0.074 | -0.008 | 0.009 | -0.014 |
| RAB6D (UniProt Q53S08) | 0.005 | -0.033 | 0.15 | 0.289 (active) | 0.033 | -0.049 | -0.065 | 0.018 | -0.053 | -0.025 | -0.029 | 0.078 | 0.024 | 0.077 | 0.087 | 0.023 | -0.034 | -0.149 | 0.062 | 0.027 |
| RRAGA (UniProt Q7L523) | 0.111 | 0.092 | -0.004 | 0.014 | 0.042 | 0.139 | -0.011 | 0.051 | 0.081 | -0.014 | -0.122 | -0.687 (active) | -0.053 | -0.044 | -0.045 | -0.032 | -0.022 | -0.161 | 0.017 | 0.04 |
| RNASEL (UniProt Q05823) | -0.004 | 0.053 | 0.077 | -0.017 | -0.103 | 0.012 | -0.006 | -0.025 | -0.011 | 0.024 | 0.054 | -0.094 | -0.034 | -0.02 | 0.012 | 0.029 | 0.144 | -0.074 | -0.035 | 0.061 |
| SEC13 isoform 3 (UniProt P55735) | -0.001 | -0.004 | -0.031 | -0.013 | 0.007 | 0.003 | 0.507 (active) | -0.042 | -0.027 | -0.015 | 0.107 | 0.029 | -0.024 | -0.06 | -0.064 | 0.002 | -0.039 | 0.02 | -0.004 | 0.03 |
| RCOR1 (UniProt Q9UKL0) | 0.028 | -0.03 | 0.108 | -0.008 | 0.003 | -0.001 | -0.071 | 0.017 | 0.001 | 0.004 | -0.031 | -0.021 | -0.017 | -0.039 | 0.014 | 0.01 | 0.115 | 0.023 | 0.027 | -0.011 |
| RALA (UniProt P11233) | 0.033 | 0.004 | -0.001 | 0.029 | 0.014 | -0.023 | -0.289 (active) | 0.169 | -0.021 | -0.027 | -0.164 | 0.044 | 0.016 | -0.057 | 0.056 | 0.03 | -0.102 | 0.009 | 0.01 | 0.023 |
| REL isoform 2 (UniProt Q04864) | -0.035 | 0.017 | 0.033 | 0.049 | -0.032 | 0.025 | 0.02 | -0.174 | -0.002 | -0.022 | 0.061 | -0.126 | 0.003 | 0.023 | -0.056 | 0.012 | 0.029 | -0.003 | -0.019 | 0.029 |
| RAPGEF2, A0A2R8YGD3 | 0 | 0.013 | 0.144 | 0.093 | -0.015 | -0.029 | 0.325 | 0.05 | 0.01 | -0.003 | -0.241 | 0.236 (active) | 0.017 | 0.119 | 0.025 | 0.017 | 0.021 | 0.007 | -0.017 | -0.042 |
| R3HCC1 (UniProt Q9Y3T6) | 0.07 | 0.036 | 0.009 | 0.044 | -0.015 | -0.022 | -0.066 | 0.082 | 0.029 | 0.021 | -0.019 | 0.023 | 0.048 | 0.055 | -0.018 | -0.004 | -0.04 | -0.002 | 0.003 | 0.008 |
| RELN (UniProt P78509) | 0.043 | -0.098 | 0.004 | 0.024 | -0.019 | 0.021 | -0.024 | 0.152 | 0.035 | 0.02 | 0.026 | -0.051 | -0.025 | 0.055 | -0.016 | -0.009 | -0.092 | -0.014 | 0.141 | 0.089 |
| RCC1 isoform 2 (UniProt P18754) | 0.049 | 0.018 | -0.008 | -0.114 | -0.066 | 0.027 | -0.105 | -0.046 | -0.021 | 0.001 | 0.012 | -0.168 | 0.018 | 0.055 | -0.007 | 0.006 | 0.151 | 0.006 | -0.017 | -0.003 |
| SEH1L isoform 1 (UniProt Q96EE3) | -0.029 | -0.001 | 0.004 | 0.069 | 0.216 (active) | -0.015 | -0.022 | 0.021 | -0.005 | -0.01 | -0.042 | 0 | 0 | -0.028 | -0.014 | -0.007 | -0.077 | 0.001 | 0.01 | -0.004 |
| RIPK1 (UniProt Q13546) | -0.053 | 0.027 | 0.01 | -0.026 | -0.066 | 0.027 | -0.019 | -0.013 | 0.016 | -0.045 | 0.001 | -0.108 | 0.044 | 0.065 | 0.035 | -0.017 | 0.025 | -0.025 | -0.016 | 0.042 |
| RNF168 (UniProt Q8IYW5) | 0.152 | 0.134 | 0.235 | 0.128 | -0.062 | 0.138 | 0.015 | 0.035 | -0.007 | -0.06 | 0.037 | -0.03 | 0.068 | -0.026 | -0.03 | -0.046 | -0.102 | -0.078 | -0.043 | 0.079 |
| RIOK3 (UniProt O14730) | 0.021 | -0.004 | 0.004 | -0.098 | -0.041 | -0.032 | -0.052 | -0.024 | -0.03 | 0.013 | -0.04 | -0.273 (active) | 0.029 | 0.018 | 0.12 | 0.058 | 0.132 | -0.006 | 0 | 0.055 |
